Sampled rows, rich in hits. Any-hit rate of the full collection: about 0.4%.
EPAC2 antagonist = qHTS for Antagonist of cAMP-regulated guanine nucleotide exchange factor 2 (EPAC2): primary screen; Potency, µM (series often up to 114 µM), without a hit: top-dose activity, negative = inhibition, actives largely listed as inhibitors; Rap guanine nucleotide exchange factor 4 (Homo sapiens), Q8WZA2; EPAC2 GEF exchange of Rap1B-BODIPY-GDP, fluorescence; hit rate 0.18% among 360,000; also: potency is read from the fitted curve at half-maximal effect; % is scaled to controls: 0 for no effect and ±100 for the full control effect; nearly all actives have a fitted effect of over 45% in size
TRPML1 agonist = qHTS for Agonists of the Human Mucolipin Transient Receptor Potential 1 (TRPML1); Mucolipin-1 (Homo sapiens), Q9GZU1; hit rate 0.12% among 410,000; TRPML1-expressing cells, Ca2+ dye fluorescence, FDSS; activation, % (test concentration not listed); in the data active = activation above about 50%; inconclusive = mostly about 30% to 49%; also: 0% is about no effect
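Tetracycline-induced TRPML1-DL cells are seeded and incubated overnight before loading with a no-wash Ca2+ dye and quencher. Agonist activity is taken from the 110 s fluorescence read following compound pin-transfer on an FDSS, before EC80 54-4 challenge.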
TRPML1 inh = qHTS for Inhibitors of the Human Mucolipin Transient Receptor Potential 1 (TRPML1); Mucolipin-1 (Homo sapiens), Q9GZU1; TRPML1-inducible cells, Ca2+ dye fluorescence, FDSS; hits give low values; inhibition of EC80 agonist-evoked calcium signal; activity change, negative = inhibition, % (concentration not given with the values); hit rate 0.02% among 390,000; AID 624415, 2012; in the data active = activity change below about -50%; inconclusive = between about -30% and that limit;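 also: stimulus is agonist 54-4 at its EC80 concentration; % is scaled to controls: 0 for no effect and ±100 for the full control effect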
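Tet-induced TRPML1-DL cells loaded with Ca8 no-wash calcium dye were read kinetically on FDSS. Compound addition was followed by EC80 agonist 54-4 (4 uM final); inhibition was read over 110 s.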
EPAC1 agonist = qHTS for Agonist of cAMP-regulated guanine nucleotide exchange factor 3 (EPAC1): primary screen | Potency, µM (top dose mostly 154 µM), inactives show top-dose activation, usual class: activators | Rap guanine nucleotide exchange factor 3 (Homo sapiens), O95398 | hit rate 0.073% among 360,000 | AID 720707, 2013 | EPAC1 agonist qHTS, biochemical assay; response scale: 100% = response to 6.5 mM cAMP; also: potency is read from the fitted curve at half-maximal effect; nearly all actives have a fitted effect of over 60% in size
Target sequence (O95398 whole entry, looked up): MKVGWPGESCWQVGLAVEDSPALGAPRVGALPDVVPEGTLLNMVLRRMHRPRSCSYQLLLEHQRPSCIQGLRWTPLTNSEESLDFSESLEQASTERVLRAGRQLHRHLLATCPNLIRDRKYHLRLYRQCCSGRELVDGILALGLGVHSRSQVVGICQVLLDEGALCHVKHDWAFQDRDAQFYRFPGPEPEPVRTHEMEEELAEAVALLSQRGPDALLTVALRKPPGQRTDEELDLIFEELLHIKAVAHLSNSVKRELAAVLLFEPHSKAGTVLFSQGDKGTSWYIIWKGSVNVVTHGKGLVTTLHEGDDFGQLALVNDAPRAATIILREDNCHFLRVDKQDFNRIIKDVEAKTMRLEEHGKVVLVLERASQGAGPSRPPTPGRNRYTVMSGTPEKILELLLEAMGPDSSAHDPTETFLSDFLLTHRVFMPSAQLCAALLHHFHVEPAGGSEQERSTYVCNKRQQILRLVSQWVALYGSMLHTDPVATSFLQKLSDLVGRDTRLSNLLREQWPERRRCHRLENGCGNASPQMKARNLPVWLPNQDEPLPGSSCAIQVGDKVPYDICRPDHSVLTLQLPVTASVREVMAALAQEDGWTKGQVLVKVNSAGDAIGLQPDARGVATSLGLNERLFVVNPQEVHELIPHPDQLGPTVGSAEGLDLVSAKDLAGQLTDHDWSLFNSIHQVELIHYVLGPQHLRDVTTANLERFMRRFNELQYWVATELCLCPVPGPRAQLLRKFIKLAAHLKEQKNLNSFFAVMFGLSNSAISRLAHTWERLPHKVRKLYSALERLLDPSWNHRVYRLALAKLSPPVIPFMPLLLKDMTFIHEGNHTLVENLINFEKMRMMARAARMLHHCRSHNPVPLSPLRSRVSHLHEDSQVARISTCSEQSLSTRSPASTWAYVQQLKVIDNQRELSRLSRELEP
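Multi-concentration qHTS readout: loss of Rap1B-bound BODIPY-GDP fluorescence driven by 100 nM EPAC1 with excess GDP (50 uM), monitored kinetically at room temperature; agonist response expressed relative to 6.5 mM cAMP.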
EPAC2 ag = qHTS for Agonist of cAMP-regulated guanine nucleotide exchange factor 4 (EPAC2): primary screen. Rap guanine nucleotide exchange factor 4 (Homo sapiens), Q8WZA2. Potency, µM (top dose mostly 154 µM), for the others: at the top dose activation, hits mostly activators. hit rate 0.079% among 360,000. EPAC2 activation, biochemical qHTS; response scale: 100% = 6.5 mM cAMP response; also: potency is read from the fitted curve at half-maximal effect; nearly all actives have a fitted effect of over 50% in size
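EPAC2 (100 nM) mixed with Rap1B loaded with BODIPY-GDP (250 nM) plus 50 uM unlabeled GDP; compounds pinned in, 5 min RT, then read every 5 min for 30 min (ex 480, em 540 nm). Normalized to cAMP control.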
EPAC1 antagonist = qHTS for Antagonist of cAMP-regulated guanine nucleotide exchange factor 3 (EPAC1): primary screen. AID 720709, 2013. Rap guanine nucleotide exchange factor 3 (Homo sapiens), O95398. hit rate 0.14% among 360,000. Potency, µM (highest dose often 115 µM), for inactives: at the top dose activity change, negative = inhibition, hits mostly inhibitors. EPAC1 GEF assay, Rap1b-BODIPY-GDP exchange fluorescence;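 also: potency is read from the fitted curve at half-maximal effect; plate controls were vehicle for no effect and positive control for full effect; nearly all actives have a fitted effect of over 50% in size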
* hit, by the source's call; i = inactive; u = inconclusive; x = no result shown; [ ] = another dose, or the depositor's remark. Unless noted, calls follow the shape of the dose curve; as a rule, active = well fitted curve in the direction sought with a large enough effect; inconclusive = small, poorly fitted or top-dose-only effect, or another doubt; inactive = no such curve, though single readings can be large; an effect the other way counts as inactive or inconclusive.

SMILES	EPAC2 antagonist	TRPML1 agonist	TRPML1 inh	EPAC1 agonist	EPAC2 ag	EPAC1 antagonist
Cc1[nH][nH]c(=O)c1C(c1c(C)[nH][nH]c1=O)c1cn(Cc2cccc3ccccc23)c2ccccc12	4.3%	-0.9	20.5	16.4%	6.2%	89.1µM*
COc1ccc(NC(=O)Nc2cn(CC(C)C)c(=O)c3ccccc23)c(OC)c1	x	1.9	7.8	x	x	x
CCc1nc2c(OCc3ccc(C#N)cc3)cccn2c1N(C)C(=O)c1ccc(C)cc1	u	0.2	-3.2	7.6%	5.9%	21.0%
O=C(c1cccs1)N(Cc1ccco1)c1ccc(O)cc1	x	-0.7	x	x	x	x
CCOc1cc(/C=C2\C(=N)N3N=C(S(C)(=O)=O)SC3=NC2=O)ccc1OCCOc1cccc(OC)c1	-21.1%	1.0	-2.7	1.9%	-7.4%	50.1µM*
CC(C)CC1C(=O)N(Cc2cn(CCC3OCCCO3)nn2)CCS(=O)(=O)N1Cc1ccc(-c2ccc(F)cc2)cc1 (configuration not stated)	22.4µM*	-0.2	-11.3	0.7%	0.4%	-6.9%
CCCSc1nc(C)cc(C)c1S(=O)(=O)c1ccccc1C	10µM*	1.8	81.6	-4.2%	-0.1%	u
CCN1C(=S)SC(=O)C1=C1C=C(C)OC(C)=C1	-8.8%	0.8	-19.7	1.3%	-8.1%	1.5%
CC1CN(C(=O)CCC(=O)NCc2cccc(Cl)c2)c2ccccc2S1 (configuration not stated)	x	3.2	3.3	x	x	x
COC(=O)/C=C/c1cc(F)ccc1S(=O)(=O)Nc1ccccc1	x	-0.5	x	x	x	x
Cc1ccc(Oc2ccccc2NC(=O)CSCC(=O)Nc2cc(C)on2)cc1	-6.7%	1.0	9.5	112µM*	3.7%	-12.6%
COc1cc2c(NC3CCN(C(C)C)CC3)nc(N3CCCN(C)CC3)nc2cc1OCCOCCN(C)C	x	-0.2	x	x	x	x
Cc1cc(/C=C/c2ccnc3ccccc23)ccc1N	x	27.4	x	x	x	x
CCOC(=O)N1CCN(c2nc(C(F)(F)F)nc3c(C)cc(C)cc23)CC1	-19.9%	1.4	21.9	-0.7%	9.0%	-12.2%
CC(C)(C)n1ncc2c(=O)n(Cc3cc(F)ccc3Cl)cnc21	x	2.1	-1.7	x	x	x
CCSC1=NSC2=NC(=O)/C(=C\c3coc4ccccc4c3=O)C(=N)N12	73.5%	77.3*	-0.7	44.7µM*	100µM*	86.3%
CCOc1cc(/C=N/NC(=O)c2ccc3c(c2)OCCO3)cc(Br)c1O	12.2%	-0.4	2.2	-4.7%	8.8%	70.8µM*
COc1ccc(N2CCN(C(c3cccc(OC)c3OC)c3nnnn3C3CCCC3)CC2)cc1 (configuration not stated)	-6.6%	19.9	-11.3	14.2%	20.3%	-9.4%
CCCn1c(=O)n(C)c(=O)c2c(SCC(=O)NCc3ccco3)nc(C3CC3)nc21	-15.8%	-0.4	1.5	-6.7%	10µM*	-9.9%
COc1cc2c(cc1OC)-c1cc3ccc(OC)c(OC)c3c[n+]1CC2	-11.9%	-0.1	10.6	-3.3%	2.8%	12.3%
CN(C)c1ccc(/C=C/c2ccnc3c(Cl)ccc(Cl)c23)cc1	x	63.8*	x	x	x	x
CC1CCCCC1NC(=O)COC(=O)c1c2c(nc3ccccc13)/C(=C\c1ccco1)CC2 (configuration not stated)	-2.0%	0.0	0.3	-27.5%	-15.9%	35.5µM*
COc1ccc(N=Cc2c(O)c3ccccc3n2C(C)=O)cc1	7.8%	12.0	3.3	-3.5%	u	-10.2%
Cc1ccc(NC(=O)COC(=O)c2ccccc2OCC(=O)Nc2ccc(Br)cc2)c(Br)c1	x	-0.3	x	x	x	x
CCN(CC)c1ccc(/C=C/c2c(C)cnc3ccccc23)cc1	x	2.6	x	x	x	x
SMILES	EPAC2 antagonist	TRPML1 agonist	TRPML1 inh	EPAC1 agonist	EPAC2 ag	EPAC1 antagonist
Cc1ccccc1C(=O)Nc1ccccc1C(=O)N1CCC(C)CC1	6.8%	53.5*	-11.7	14.2%	14.7%	-6.9%
Nc1nc(N)c2c(OCc3ccc(C(F)(F)F)cc3)cccc2n1	x	9.8	x	x	x	x
CSc1ccccc1NC(=O)CN(C1CCCCC1)S(C)(=O)=O	4.4%	0.1	-9.7	3.0%	2.5%	-2.3%
CCOc1ccc2nc(NC3=NC(c4ccc(OC)cc4)CC(=O)N3)nc(C)c2c1 (configuration not stated)	31.6µM*	1.1	9.6	u	u	50.1µM*
CC(C)(C)OC(=O)N1CCN(/[N+]([O-])=N/Oc2ccc([N+](=O)[O-])cc2[N+](=O)[O-])CC1	x	1.3	-19.3	x	x	x
O=C(C1=NN(c2ccccc2)C2C(=O)N(c3cccc(Cl)c3)C(=O)C12)c1ccccc1 (configuration not stated)	31.9%	u	-5.2	-81.6%	9.8%	50.1µM*
COc1cc(OC)c(-c2cc(C(=O)O)ccc2OC)c(OC)c1	0.2%	0.0	-4.0	-15.7%	-5.9%	89.1µM*
CC(=O)N1CCN(/[N+]([O-])=N/Oc2ccc([N+](=O)[O-])cc2[N+](=O)[O-])CC1	x	1.5	28.1	x	x	x
Cc1ccc(S(=O)(=O)N2[C@@H](c3ccc(Cl)cc3)C(C(=O)O)=C[C@H]2CC2CCCC2)cc1	-27.9%	-0.1	-10.3	-18.2%	3.7%	-24.9%
Cn1cc(/C=C2\SC(=S)N(NC(=O)c3ccccc3Cl)C2=O)c2ccccc21	22.5%	10.8	-6.3	100µM*	u	67.9%
COc1ccccc1CC(=O)NO	x	0.3	x	x	x	x
COc1ccc(Cn2nnnc2C(c2ccccn2)N2CCN(c3cc(Cl)ccc3C)CC2)cc1 (configuration not stated)	0.6%	74.3*	-14.1	19.1%	10.3%	-4.8%
CC1CCN(c2ccc3c(c2)S(=O)(=O)c2cccc(C(=O)NCc4cccc(F)c4)c2C3=O)CC1	i	u	0.8	100µM*	-4.0%	62.1%
O=C(O)Cc1ccc(C(=O)c2ccc(Cl)cc2Cl)s1	35.5µM*	-0.5	1.8	-6.7%	-1.3%	-20.3%
CC(=O)NC1=CC(=O)c2nonc2C1=O	x	0.0	x	x	x	x
Cn1c(-c2sccc2OCc2ccc(Cl)cc2Cl)n[nH]c1=S	-14.0%	0.2	-0.6	-13.3%	6.5%	89.1µM*
Fc1ccc(-n2cc(-c3ccccc3)c3c(NCCc4ccccc4)ncnc32)cc1	x	0.9	64.9	x	x	x
Cc1c(F)cccc1NC(=O)CSCC(=O)Nc1ccccc1	-1.8%	1.0	-55.3*	8.6%	0.9%	0.7%
COc1ccc(-c2csc3nc(-c4cccnc4)nc(N4CCC(C(N)=O)CC4)c23)cc1OC	8.3%	0.7	7.8	-1.7%	8.2%	-28.2%
CC(C)(C)n1ncc2c(=O)n(Cc3cccc(F)c3)cnc21	x	0.4	6.3	x	x	x
O=C(O)c1ccccc1NS(=O)(=O)c1ccc(N/N=C/c2ccc(O)c(O)c2)c([N+](=O)[O-])c1	56.2µM*	2.8	-13.0	-14.5%	-24.5%	15.8µM*

High-throughput results (PubChem BioAssay)
